Records with an inconclusive call do not appear. Active and inactive are the calls of the source. Calls come from the whole dose curve; as a rule, active = well fitted cell-killing curve with a large enough effect; inconclusive = small, poorly fitted or top-dose-only effect, or effect the other way; inactive = flat fitted curve, though single readings scatter.
Key:
Experiment in all cases: Primary qHTS to identify gynecologic anti-cancer compounds using libraries of approved drugs and bioactive compounds (AID 1345084); note: nearly all actives have a fitted effect of over 55% in size
[1] = system: C33A; conditions: Gynecologic cancer cell panel viability, ATPlite luminescence, 48 h; series mostly up to 57.5 µM
Procedure, shortened: (§1)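 In this quantitative HTS, cell killing is estimated from loss of ATP-dependent luciferase light. Cells see five compound concentrations over a 48 h exposure.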

[2] = system: CAOV3; conditions: Gynecologic cancer cell panel viability, ATPlite luminescence, 48 h; series mostly up to 57.5 µM
Procedure, shortened: as §1

[3] = system: Es-2; conditions: Gynecologic cancer cell panel viability, ATPlite luminescence, 48 h; series mostly up to 57.5 µM
Procedure, shortened: as §1

[4] = system: HeLa; conditions: Gynecologic cancer cell panel viability, ATPlite luminescence, 48 h; series mostly up to 57.5 µM
Procedure, shortened: as §1

[5] = system: Hek293T; conditions: Gynecologic cancer cell panel viability, ATPlite luminescence, 48 h, control line for the selectivity index; series mostly up to 57.5 µM
Procedure, shortened: as §1

[6] = system: JEG-3; conditions: Gynecologic cancer cell panel viability, ATPlite luminescence, 48 h; series mostly up to 57.5 µM
Procedure, shortened: as §1

[7] = system: CASKI; conditions: Gynecologic cancer cell panel viability, ATPlite luminescence, 48 h; series mostly up to 57.5 µM
Procedure, shortened: as §1
% is set by controls: 0 for no effect and ±100 for the full control effect.

CCCn1ncc(CN2CCCC(C(=O)c3cccc(OC(C)C)c3)C2)c1C (stereo unspecified)
inactive: Potency [1] | Potency [2] | Potency [3] | Potency [4] | Potency [5] | Potency [6]

CC#C[C@@H](CC(=O)O)c1ccc(OCc2cccc(-c3ccc(C(F)(F)F)cc3)c2)cc1
inactive: Potency [1] | Potency [2] | Potency [7] | Potency [5] | Potency [6]

Cc1nc2ccc(CN(C)c3ccc(C(=O)NC(CCC(=O)O)C(=O)O)s3)cc2c(=O)[nH]1 (stereo unspecified)
inactive: Potency [1] | Potency [2] | Potency [7] | Potency [5]

CC(C)c1ccc(NC(=O)c2cccs2)c(-c2nc3ccccc3[nH]c2=O)c1
inactive: Potency [1] | Potency [2] | Potency [3] | Potency [4] | Potency [5] | Potency [6]

OC1CCC(Nc2nc(-c3ccccc3)nc3[nH]ccc23)CC1 (stereo unspecified)
inactive: Potency [1] | Potency [2] | Potency [3] | Potency [4] | Potency [5] | Potency [6]

C/C(=C\Cc1c(O)c(Cl)c(C)c(C=O)c1O)CC/C=C(\C)[C@H]1CC(=O)C(C)(C)O1
inactive: Potency [1] | Potency [2] | Potency [7] | Potency [5]

CC1CC(=O)C2=C(C1)C1OC1C1(O)C2C(=O)c2cccc(O)c2C1O (stereo unspecified)
inactive: Potency [1] | Potency [2] | Potency [7] | Potency [5]

COC1=CC(=O)C[C@@H](C)[C@@]12Oc1c(Cl)c(OC)cc(OC)c1C2=O
inactive: Potency [1] | Potency [2] | Potency [3]

CC(=O)O[C@H]1CC(C)(C)CC2[C@]13CO[C@@]21CCC2[C@@]4(C)CC[C@H](O[C@@H]5OC[C@H](O[C@@H]6O[C@H](CO)[C@@H](O)[C@H](O)[C@H]6O[C@@H]6OC[C@@H](O)[C@H](O)[C@H]6O)[C@H](O)[C@H]5O[C@@H]5O[C@H](CO)[C@@H](O)[C@H](O)[C@H]5O)[C@@](C)(CO)C4CC[C@@]2(C)[C@]1(C)C[C@H]3O (stereo partly specified)
inactive: activity change, negative = cytotoxicity [1] -17.3% [at 11.6 µM] | activity change, negative = cytotoxicity [2] -0.697% [at 11.6 µM] | activity change, negative = cytotoxicity [7] -20.7% [at 11.6 µM] | activity change, negative = cytotoxicity [4] -3.76% [at 11.6 µM] | activity change, negative = cytotoxicity [6] -9.1% [at 11.6 µM]

C[C@@H]1O[C@@H](O[C@H]2[C@H](OC(=O)[C@]34CCC(C)(C)C[C@H]3C3=CCC5[C@@]6(C)C[C@H](O)[C@H](O[C@@H]7O[C@H](C(=O)O)[C@@H](O)[C@H](O)[C@H]7O)[C@@](C)(CO)C6[C@H](O)C[C@@]5(C)[C@]3(C)C[C@H]4O)O[C@@H](CO)[C@@H]2O)[C@H](O)[C@H](O)[C@H]1O[C@@H]1OC[C@@H](O)[C@H](O[C@H]2OC[C@](O)(CO)[C@H]2O)[C@H]1O (stereo partly specified)
inactive: activity change, negative = cytotoxicity [1] -18.2% [at 6.55 µM] | activity change, negative = cytotoxicity [2] -15.4% [at 6.55 µM] | activity change, negative = cytotoxicity [7] -0.268% [at 6.55 µM] | activity change, negative = cytotoxicity [4] -1.36% [at 6.55 µM] | activity change, negative = cytotoxicity [5] -4.09% [at 6.55 µM] | activity change, negative = cytotoxicity [6] -17.4% [at 6.55 µM]

CNc1nc(NCc2ccc(NS(C)(=O)=O)cc2Cl)cc(-c2ccccn2)n1
inactive: Potency [1] | Potency [2] | Potency [7] | Potency [4] | Potency [6]

C[C@H](CN(C)C)Oc1nc(Nc2cc3cccc(Cl)c3cn2)cnc1C#N
inactive: Potency [1] | Potency [2] | Potency [7] | Potency [4] | Potency [6]

O=C(NCCN1CCOCC1)c1cc2c(Oc3ccc(NC(=O)C4(C(=O)Nc5ccc(F)cc5)CC4)cc3)ccnc2[nH]1
inactive: Potency [1] | Potency [2] | Potency [7] | Potency [4] | Potency [5] | Potency [6]

C=C1C(=O)O[C@@H]2/C=C(/C)[C@@H](OC(C)=O)C/C=C(\C)C[C@@H](OC(=O)/C(=C/CO)CO)[C@@H]12
inactive: Potency [1] | Potency [2] | Potency [7] | Potency [4] | Potency [6]

Nc1ncnc2c1c(-c1ccc(Cl)cc1)nn2-c1cccc(-c2cnnn2Cc2cccc(-c3ccccc3)c2)c1
inactive: Potency [1] | Potency [2] | Potency [7] | Potency [4] | Potency [5] | Potency [6]

Fc1ccc(CN2CCC(Nc3ccc(C(F)(F)F)nn3)CC2)cc1F
inactive: Potency [1] | Potency [2] | Potency [3] | Potency [4] | Potency [5] | Potency [6]

CC(=O)Nc1cccc(-c2csc(Nc3cc(C)ccn3)n2)c1
inactive: Potency [1] | Potency [2] | Potency [7] | Potency [4] | Potency [6]

N#C/C(=C1\Nc2ccccc2S1)c1ccnc(NCCc2cccnc2)n1
inactive: Potency [1] | Potency [2] | Potency [7] | Potency [6]

O=C(Nc1nc2ccc([N+](=O)[O-])cc2s1)C1CCCCC1
inactive: Potency [1] | Potency [2] | Potency [7] | Potency [4] | Potency [5] | Potency [6]

C=C1CC(=O)C2OC2(C)CC2OC(=O)C(=C)C2C(O)C1OC(=O)/C(C)=C\C (stereo unspecified)
inactive: Potency [1] | Potency [2] | Potency [7] | Potency [4] | Potency [6]

COc1ccc2c(c1)C(C(=O)N(Cc1ccc(N(C)C)cc1)c1ccc(C(C)C)cc1)CCC2 (stereo unspecified)
inactive: Potency [1] | Potency [7] | Potency [3] | Potency [4] | Potency [5] | Potency [6]

C=C1CC[C@H]2C(=C)CC[C@H]3C(=C)C(=O)O[C@@H]3[C@@H]12
inactive: Potency [1] | Potency [7] | Potency [3] | Potency [4] | Potency [5] | Potency [6]

COc1cc2nc(N3CCN(C(=O)c4ccco4)C4CCCCC43)nc(N)c2cc1OC (stereo unspecified)
inactive: Potency [1] | Potency [7] | Potency [3] | Potency [4] | Potency [5] | Potency [6]

CC(=O)OC1CC(C)(C(=O)O)CC2C3=CC(=O)C4C5(C)CCC(OC6OC(C(=O)O)C(O)C(O)C6OC6OC(C(=O)O)C(O)C(O)C6O)C(C)(C)C5CCC4(C)C3(C)CCC12C (stereo unspecified)
inactive: activity change, negative = cytotoxicity [1] 10.4% [at 11.6 µM] | activity change, negative = cytotoxicity [7] 12.9% [at 11.6 µM] | activity change, negative = cytotoxicity [3] 12.5% [at 11.6 µM] | activity change, negative = cytotoxicity [4] 14.8% [at 11.6 µM] | activity change, negative = cytotoxicity [5] 7.86% [at 11.6 µM] | activity change, negative = cytotoxicity [6] 5.64% [at 11.6 µM]

Reference: PubChem BioAssay (NCATS)
